# CHT PAM: human CHT allosteric activation; Q9GZV3; CHT-expressing cells, membrane potential dye, choline EC20; hits give high values; LV-AA mutant CHT in HEK293 cells; B-score at 10 µM; 0.49% of 310,000 active; AID 488977;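 active means initial fluorescence not abnormally high and integrated response B-score, plate-corrected, over 3 SD above library mean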
# CHT inh: human CHT choline transport inhibition; Q9GZV3; CHT-expressing cells, membrane potential dye, choline response; hits give low values; B-score at 10 µM; 0.86% of 310,000 active; AID 488975;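 active means B-score over 3 SD under the library average, and starting fluorescence ratio not unusually high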;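 further: choline stimulus applied at its EC90 after an EC20 pre-addition; B-score computed on integrated fluorescence ratio after choline addition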
# ANO1 activ: mouse TMEM16A channel activation, primary screen | Q8BHY3 | HEK293 TMEM16A/YFP-H148Q/I152L, iodide quench fluorescence; hits give low values | B-score at 10 µM | 0.3% of 340,000 active | AID 623877;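 active means fluorescence-ratio B-score plate-corrected deviation score at least 3 library SD below zero, with starting fluorescence score within 5 deviations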;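 further: channel opened by trigger with iodide after compound preincubation; score built on the fluorescence ratio of max minus min over baseline; more negative score means more quench and so TMEM16A activation or potentiation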
# IDE cell activ: IDE (human) activation, cell-based. P14735. 0.073% of 340,000 active. HEK cells, FAbeta-B cleavage, fluorescence polarization; 0% vehicle, 100% cell-free pure enzyme wells. activation, % at 5.96 µM;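 active means activation above the mean of all tested compounds plus 3 SD, set per screening campaign, cut at about 17% in these data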
# IDE cell inh: cellular human IDE inhibition | P14735 | HEK cells, FAbetaB cleavage, fluorescence polarization | inhibition, % at 5.59 µM | 0.41% of 320,000 active;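 active means percent inhibition above the average of all tested compounds plus 3 SD, set per screening campaign, cut at about 16% in these data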;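 further: IDE supplied by intact live HEK cells; FP after avidin binding of uncleaved biotin substrate so inhibition keeps polarization high; 0% = DMSO wells and 100% = 60 µM reference IDE inhibitor Ii1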
# TMEM16A inh: inhibitors of mouse TMEM16A calcium-activated chloride channel; Q8BHY3; 1.2% of 310,000 active; HEK293 TMEM16A/YFP iodide influx fluorescence, ionomycin; AID 588511; normalized B-score (activity score, 25-100; higher = stronger inhibition) at 10 µM;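 active means ratio plate-corrected score three or more library SD toward inhibition, starting fluorescence score within five deviations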;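 further: score derived from kinetic fluorescence span divided by baseline fluorescence per well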
# IDE cell inh cf: cellular human IDE inhibition, confirmation; AID 435028; inhibition, % at 5.59 µM; HEK cells, FAbetaB cleavage, fluorescence polarization; 51% of 1,200 active; shares compounds with IDE cell inh;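 active means mean inhibition across triplicate wells above the cutoff set by the earlier primary insulin-degrading enzyme screen, cut at about 16% in these data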;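 further: 0% = DMSO wells and 100% = 60 µM reference IDE inhibitor Ii1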
# HEK293 tox: HEK cell cytotoxicity, counter-screen for IDE inhibitors; shares compounds with IDE cell inh; HEK293 cytotoxicity, ATP luminescence; inhibition, % at 5.59 µM; 28% of 1,200 active; AID 449730; in the data active means inhibition above about 22%;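 further: 0% = vehicle wells and 100% = reference cytotoxic drug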
# An asterisk follows results filed as active; i = inactive; nt = not tested or not shown. Most compounds without a hit are left out; they make up all but 2.7% or so of the library.
SMILES,CHT PAM,CHT inh,ANO1 activ,IDE cell activ,IDE cell inh,TMEM16A inh,IDE cell inh cf,HEK293 tox
O=C(C(=O)N1CCN(c2ccc([N+](=O)[O-])cc2)CC1)c1cn(CC(=O)N2CCOCC2)c2ccccc12,i,i,i,5,-5,i,nt,nt
O=C(O)c1ccccc1N/N=C/c1c(Sc2nnnn2-c2ccccc2)nc2ccccn2c1=O,i,i,i,-137,69*,i,43*,7
CSc1ccc(C2C(C#N)=C(N)Oc3c2ccc(=O)c2c(C)oc(C)c32)cc1 (configuration not stated),i,i,i,-31,30*,i,109*,25*
O=C(NN1C(=O)/C(=C/C=C/c2ccccc2)SC1=S)c1ccncc1,i,i,i,-5,25*,i,2,14
CCCN1C2=NCCCN2c2ccccc21,i,i,i,1,3,i,nt,nt
Cc1cccc(N2CCN(S(=O)(=O)c3c(C)noc3/C=C/N(C)C)CC2)c1C,i,i,i,0,6,i,nt,nt
COc1cc(/C=C(\C#N)C(=O)c2c[nH]c3ccccc23)cc(OC)c1O,i,i,i,-108,38*,i,159*,3
CCOc1ccccc1-n1c(SCC(=O)N(C(C)C)C(C)C)nnc1-c1cccnc1,i,i,i,-20,12,i,nt,nt
O=C1/C(=C\c2ccc(O)cc2)SC(=S)N1Cc1ccccc1,i,i,i,-91,77*,i,137*,11
CN1CCS/C1=C/C=C1\SC(=S)N(CC(=O)O)C1=O,i,i,i,-97,60*,i,75*,6
C=CCn1c(C)c(/C=C/c2cc[n+](C)cc2)c2ccccc21,i,i,i,-48,87*,i,97*,78*
COc1ccc(C(=O)N(C)Cc2cnn(Cc3ccccc3)c2)cc1S(=O)(=O)N1CCOCC1,nt,nt,i,7,-3,nt,nt,nt
CCCCN1C(=O)c2cccc3cc(O)cc(c23)C1=O,i,i,i,-10,21*,i,28*,12
O=S(=O)(N[C@H](CO)Cc1ccccc1)c1ccc(Br)cc1F,nt,nt,nt,5,nt,nt,nt,nt
CN(Cc1ccccc1)C(=O)COC(=O)c1cc2ccccc2oc1=O,nt,nt,i,2,-2,nt,nt,nt
O=C(NN1C(=O)/C(=C/c2ccc(O)cc2)SC1=S)c1ccccc1O,i,i,i,-84,103*,i,120*,19
COc1ccc(NC(=O)/C(C#N)=C\c2ccc(N3CCOCC3)o2)cc1,i,i,i,-173,126*,i,145*,18
CC(C)Nc1nc(Cl)nc(N(C#N)CN2C(=O)c3ccccc3S2(=O)=O)n1,i,i,i,-2,0,i,nt,nt
CCSc1ccccc1C(=O)Nc1cc(OC)c(OC)c(OC)c1,i,i,i,-9,18*,i,10,9
COc1ccc(S(=O)(=O)N(C)CC(=O)NCc2ccco2)cc1OC,i,i,i,3,-15,i,nt,nt
CC(OC(=O)C1=COCCO1)C(=O)Nc1ccc(Cl)cn1 (configuration not stated),i,i,i,-1,-3,i,nt,nt
CCCCCCc1cc2cc(/C(N)=N/NC(=O)c3ccncc3)c(=O)oc2cc1O,nt,nt,i,-36,29*,nt,97*,16
COc1cc(OC)cc(-c2nnc(Nc3nc4c(F)cccc4s3)o2)c1,i,i,i,-6,-2,i,nt,nt
CCN(CC)c1ccc2cc(C(C)=O)c(=O)oc2c1,i,i,i,-37,35*,i,18*,10
COc1cc(Cl)c(C)cc1NC(=O)CN1C(=O)C2CCCCC2C1=O (configuration not stated),nt,nt,i,3,-1,nt,nt,nt
SMILES,CHT PAM,CHT inh,ANO1 activ,IDE cell activ,IDE cell inh,TMEM16A inh,IDE cell inh cf,HEK293 tox
CCn1c(=O)cc(OCC(=O)NCCC(C)C)c2ccccc21,i,i,i,1,7,i,nt,nt
CCOC(=O)COn1c(-c2cccc(Cl)c2)nc2ccc([N+](=O)[O-])cc21,i,i,i,-3,5,i,nt,nt
CCN(CC)CC(=O)Nc1cc(N(C)C)nc2ccccc12,i,i,i,1,6,i,nt,nt
O=C(O)c1cc(S(=O)(=O)N2CCCCC2)ccc1N1CCCCC1,nt,nt,i,1,-4,nt,nt,nt
COc1ccc(OCCNC(=O)Nc2cc(F)c(F)cc2Cl)cc1,i,i,i,-9,18*,i,3,6
Cn1cc(/C=C2\SC(=S)N(NC(=O)c3ccccc3)C2=O)c2ccccc21,i,i,i,-54,28*,i,46*,15
O=C(NN1C(=O)/C(=C/c2ccc(O)cc2)SC1=S)c1cccc(O)c1,i,-9.4*,i,-104,144*,i,104*,9
ClC(Cl)(c1nnnn1-c1ccccc1)c1nnnn1-c1ccccc1,i,i,i,-26,60*,i,10,121*
O=C(COc1ccccc1F)OCC(=O)c1ccc([N+](=O)[O-])cc1,nt,nt,i,-7,1,nt,nt,nt
O=C(O)CC12CC3CC(C1)CC(n1ncc(NCc4ccc(F)cc4Cl)c(Cl)c1=O)(C3)C2,i,i,i,-15,28*,i,21*,5
COc1cc(/C=N/N2C(=O)CSC2=S)ccc1O,i,i,i,-15,26*,i,44*,4
Cc1ccc(C(=O)N2CCN(c3ncnc4c(C)csc34)CC2)cc1,i,i,i,-4,19*,i,7,17
Cc1sc2ccc3sccc3c2[n+]1C,12*,i,i,-23,20*,i,4,5
O=c1[nH]c2ccccc2nc1/C=C(\O)c1cccs1,i,i,i,-45,47*,i,75*,14
N#C/C(=C/c1ccc([N+](=O)[O-])cc1)C(=O)Nc1ccccc1O,i,i,i,7,-6,i,nt,nt
COc1ccc(NC(=O)CC2C(=O)N(C)C(=S)N2Cc2ccco2)cc1 (configuration not stated),i,i,i,0,1,i,nt,nt

# Screens from PubChem.
